Screens deposited in PubChem BioAssay by National Center for Advancing Translational Sciences (NCATS).
Shown are actives, neighbours in structure and some others; about 21% of the full set was active somewhere.
ClpP mod: qHTS Assay for Activators of ClpP; 340,000 tested, 1.9% active; Potency, µM (titrated, usually from 57.5 µM), for the others: at the highest dose activity change, negative = active; purified B. subtilis ClpP, FRET peptide cleavage, 20 min; active means well fitted falling curve with a large enough effect; inconclusive means small, poorly fitted or top-dose-only effect; inactive means no such curve, though single readings can be large or run the other way; further: potency means the concentration at half of the fitted maximal effect; the source files actives as falling curves though it sought activators and does not explain the sign; nearly all actives have a fitted effect of over 65% in size
Target sequence (P80244 whole entry, looked up): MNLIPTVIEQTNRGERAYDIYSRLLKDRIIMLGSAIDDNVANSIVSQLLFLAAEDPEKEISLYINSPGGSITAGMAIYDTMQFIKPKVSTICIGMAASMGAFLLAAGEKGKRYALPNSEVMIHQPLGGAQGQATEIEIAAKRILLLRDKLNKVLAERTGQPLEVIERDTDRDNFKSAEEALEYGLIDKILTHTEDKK
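Purified B. subtilis ClpP, 10 microg/mL final in Tris/HCl pH8 with KCl, BSA, glycerol and Tween-20, cleaved an Abz/nitrotyrosine-quenched decapeptide. Fluorescence (ex 320, em 430) was read at 0 and 20 min at room temperature. Delta was normalized to 5.8 microM ADEP and DMSO/no-enzyme controls.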
IL1B secr inh: blocks inflammasome-driven IL-1 beta release; THP-1 LPS/ATP IL-1B secretion, AlphaLISA, 16 h; hits give low values; activity change, % at 57.5 µM; 360,000 tested, 4.7% active; AID 743279; in the data active means activity change below about -50%; inconclusive means mostly about -30% to -49%; further: on the % scale 0 is the no-effect control and ±100 the full control effect
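Secreted IL-1B measured by AlphaLISA bead assay after 16 h compound exposure of THP-1 cells; compounds (final up to 57.5 uM) added 1 h before LPS (250 ng/mL) and ATP (1.25 mM) stimulation; lower signal means less secretion.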
D3 antag: D3 dopamine receptor (human) antagonism | max response, negative = inhibition, % | 360,000 tested, 2.5% active | D3R cells, DiscoveRx beta-arrestin luminescence, antagonist mode; hits give low values; in the data active means max response below about -50%; inconclusive means no clear call, values can overlap the other calls; further: on the % scale 0 is the no-effect control and ±100 the full control effect
Target sequence (P35462 whole entry, looked up): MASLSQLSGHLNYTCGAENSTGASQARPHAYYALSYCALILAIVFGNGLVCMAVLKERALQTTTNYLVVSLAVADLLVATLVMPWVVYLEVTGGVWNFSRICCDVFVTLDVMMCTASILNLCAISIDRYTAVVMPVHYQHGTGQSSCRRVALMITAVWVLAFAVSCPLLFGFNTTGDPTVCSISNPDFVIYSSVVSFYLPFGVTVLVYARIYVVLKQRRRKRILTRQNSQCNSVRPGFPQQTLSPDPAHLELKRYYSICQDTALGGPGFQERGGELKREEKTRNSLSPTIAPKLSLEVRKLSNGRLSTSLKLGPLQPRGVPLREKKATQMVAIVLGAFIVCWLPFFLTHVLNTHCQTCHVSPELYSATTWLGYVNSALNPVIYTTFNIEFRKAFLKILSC
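Cells expressing the human receptor were seeded at 1500 cells/well, incubated overnight at 37 degrees C in 5% CO2, then exposed to library compounds with dopamine controls for 90 minutes at 37 degrees C before luminescent detection.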
TDP1 cell noCPT: qHTS for Inhibitors of human tyrosyl-DNA phosphodiesterase 1 (TDP1): qHTS in cells in absence of CPT; AID 686978, 2013; 420,000 tested, 15% active; DT40 Tdp1-/- hTDP1 cells, no CPT, ATP luminescence, 48 h; Potency, µM (series often up to 46.2 µM), inactives show at the highest dose activity change, negative = growth inhibition, hits mostly inhibitors; further: potency means the concentration at half of the fitted maximal effect; on the % scale 0 is the no-effect control and ±100 the full control effect; nearly all actives have a fitted effect of over 55% in size
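A cellular qHTS used chicken DT40 cells lacking endogenous Tdp1 but carrying stably transfected human TDP1. Compounds were applied without camptothecin, and cell growth kinetics were judged by ATP-dependent luminescence after ≥48 hr.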
TDP1 cell CPT: growth inhibition of DT40 Tdp1-/-;hTDP1 cells with camptothecin (screen for TDP1 inhibitors); chicken DT40 Tdp1-/-;hTDP1 cells + 20 nM CPT, ATP luminescence, 48 h; Potency, µM (titrated, usually from 46.2 µM), for the others: top-dose activity change, negative = growth inhibition, usual class: inhibitors; AID 686979; 420,000 tested, 12% active; further: potency means the concentration at half of the fitted maximal effect; on the % scale 0 is the no-effect control and ±100 the full control effect; nearly all actives have a fitted effect of over 55% in size
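Cell growth measured by CellTiter-Glo luminescence after a minimum 48 h, 37 C compound exposure with 20 nM CPT in Tdp1-knockout DT40 cells stably expressing hTDP1, seeded 400/well; qHTS titration format.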
D3 ag: agonists of human D3 dopamine receptor | P35462 | D3R DiscoveRx beta-arrestin cells, luminescence, 90 min | max activation, % | 410,000 tested, 0.58% active | AID 652048; in the data active means max activation above about 30%; further: 0% is about no effect
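Cells at 1500/well, incubated overnight, then treated with pinned compounds (dopamine as control) for 90 min at 37 degrees C. DiscoveRx reagent added for 30 - 60 minutes at room temperature; luminescence read.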
Numbers without * were called inactive; ! = not active in a repeat; [ ] = remark or other dose. Unless noted, the call rests on the fitted dose curve; in most records, active means well fitted inhibition curve with a large enough effect; inconclusive means small, poorly fitted or top-dose-only effect; inactive means flat fitted curve, though single readings scatter.

`COc1ccc(OC)c(N(CC(=O)Nc2ccccc2F)S(=O)(=O)c2ccccc2)c1` gave ClpP mod 1%, IL1B secr inh -4, D3 antag 2, TDP1 cell noCPT -27%, TDP1 cell CPT -3% and D3 ag 5.
Screening CO[C@H]1C[C@H](O[C@H]2[C@H](C)[C@@H](O[C@@H]3O[C@H](C)C[C@H](N(C)C)[C@H]3O)[C@@H](C)C[C@]3(CO3)C(=O)[C@H](C)[C@@H](O)[C@@H](C)[C@@H](C)OC(=O)[C@@H]2C)O[C@@H](C)[C@@H]1O returned TDP1 cell noCPT 4%[21.1 µM], TDP1 cell CPT -23%[21.1 µM] and D3 ag 7.
Screening COc1cc(-c2c(C(=O)c3ccccc3)[nH]c(N)c2C(N)=O)ccc1F returned ClpP mod 0%, IL1B secr inh 0, D3 antag 21, TDP1 cell noCPT inconclusive, TDP1 cell CPT inconclusive and D3 ag 3.
For CC(C)(C)c1ccc(C(=O)NCC(c2cccs2)S(=O)(=O)c2cccs2)cc1 (configuration not stated) the results were ClpP mod -2%, TDP1 cell noCPT inconclusive, TDP1 cell CPT inconclusive and D3 ag 3.
`O=C(CCS(=O)(=O)c1ccc(Cl)cc1)NCCN1C(=O)S/C(=C\c2ccccc2F)C1=O` gave ClpP mod 28µM*, IL1B secr inh 0, D3 antag 16, TDP1 cell noCPT 16µM*, TDP1 cell CPT inconclusive and D3 ag 4.
Cc1ccc(S(=O)(=O)NC2=C(N3CCN(c4ccccc4F)CC3)C(=O)c3ccccc3C2=O)cc1 was read as ClpP mod -6%, IL1B secr inh -64*!, D3 antag -67*!, TDP1 cell noCPT inconclusive, TDP1 cell CPT 23µM* and D3 ag -3.
For Cc1ccc(S(=O)(=O)N2CCC(C(=O)N[C@@H](Cc3ccccc3)C(=O)O)CC2)cc1 the results were ClpP mod -1%, IL1B secr inh 0, D3 antag -9, TDP1 cell noCPT 7%, TDP1 cell CPT 7% and D3 ag 37*.
For Cc1c(C(=O)NCCSCc2c(F)cccc2Cl)cnn1-c1ccc(F)cc1 the results were IL1B secr inh -21, D3 antag -15, TDP1 cell noCPT 26µM*, TDP1 cell CPT inconclusive and D3 ag -8.
Cc1ccccc1CC1(CO)CCCN(C(=O)c2cccc(Cl)c2)C1 (configuration not stated) was read as ClpP mod 0%, IL1B secr inh -11, D3 antag 44, TDP1 cell noCPT inconclusive, TDP1 cell CPT -74% and D3 ag 3.
Screening Cc1ccc2c(c1)ncc[n+]2CC(=O)c1ccc(F)cc1 returned ClpP mod -12%, TDP1 cell noCPT 10µM* and TDP1 cell CPT 10µM*.
For CCOC(=O)[C@]12CCC=C1N(Cc1cccc3ccccc13)C(=O)[C@H](CC(=O)NCc1cccc3ccccc13)C2 the results were ClpP mod -10%, IL1B secr inh 0, D3 antag 23, TDP1 cell noCPT inconclusive, TDP1 cell CPT inconclusive and D3 ag 3.
For COCCNc1oc(-c2ccccc2Cl)nc1S(=O)(=O)c1ccc(C)cc1 the results were ClpP mod -15%, IL1B secr inh -57*, D3 antag -11, TDP1 cell noCPT inconclusive, TDP1 cell CPT inconclusive and D3 ag -15.
`COCCn1c(SCC(=O)NNC(=O)c2cc(Cl)ccc2OC)nnc1-c1ccncc1` gave ClpP mod -5%, IL1B secr inh -11, D3 antag -100*, TDP1 cell noCPT -12%, TDP1 cell CPT -13% and D3 ag -28.
Screening N/C(=N\OC(=O)c1ccoc1)c1ccc(Br)cc1 returned ClpP mod 1%, IL1B secr inh 22, D3 antag 16, TDP1 cell noCPT 9%, TDP1 cell CPT -8% and D3 ag 4.
O=C(NCCS(=O)(=O)N1CCN(c2ccc(F)cc2)CC1)C(c1ccccc1)c1ccccc1 was read as ClpP mod -4%, TDP1 cell noCPT inconclusive, TDP1 cell CPT inconclusive and D3 ag 0.
CCOC(=O)c1c(C)nc2c(c1-c1ccccc1)C(=O)c1ccccc1-2 was read as ClpP mod -2%, IL1B secr inh -54*, D3 antag 42, TDP1 cell noCPT inconclusive, TDP1 cell CPT inconclusive and D3 ag 41*.
CC(=O)O[C@@H]1CC2C(C)(C)C(=O)C=C[C@]2(C)C2CC[C@]3(C)C(=CC[C@H]3C3CO[C@@H](C(C)(C)O)[C@H](O)C3)[C@@]21C (some centres not stated) was read as TDP1 cell noCPT -8%[9.04 µM] and TDP1 cell CPT inconclusive.
Screening Clc1ccc(Oc2ncnc3oc(-c4ccccc4)cc23)cc1 returned ClpP mod -18%, IL1B secr inh 6, D3 antag 5, TDP1 cell noCPT inconclusive, TDP1 cell CPT -13% and D3 ag 0.
Screening COc1cc(C(C(=O)NC(C)(C)C)N(C(=O)CNC(=O)c2cccs2)c2cccnc2)cc(OC)c1OC (configuration not stated) returned ClpP mod -1%, IL1B secr inh -6, D3 antag -10, TDP1 cell noCPT 3%, TDP1 cell CPT 10% and D3 ag 13.
CCN(CC)Cc1c(O)ccc2occ(C(=O)c3ccccc3)c12 was read as ClpP mod 1%, IL1B secr inh 0, D3 antag -7, TDP1 cell noCPT -13%, TDP1 cell CPT inconclusive and D3 ag 5.
`CC(=O)Nc1ccc(S(=O)(=O)NCCSCc2c(Cl)cccc2Cl)cc1` gave ClpP mod -1%, IL1B secr inh -66*, D3 antag 22, TDP1 cell noCPT inconclusive, TDP1 cell CPT inconclusive and D3 ag -15.
CCCCn1c(-c2nonc2N)nc2ccccc21 was read as ClpP mod -3%, IL1B secr inh 35, D3 antag 12, TDP1 cell noCPT inconclusive, TDP1 cell CPT inconclusive and D3 ag -2.
COc1cccc(C(=O)Nc2nc(-c3ccncc3)cs2)c1 was read as IL1B secr inh 0, D3 antag -16, TDP1 cell noCPT inconclusive, TDP1 cell CPT -9% and D3 ag -2.
O=Cc1c(Sc2ccccc2)nc2ccccn2c1=O was read as ClpP mod 0%, IL1B secr inh -114*, D3 antag 9, TDP1 cell noCPT 16µM*, TDP1 cell CPT inconclusive and D3 ag 6.
COc1ccc(CN2CCCC(C(=O)N3CCc4ccccc4C3)C2)cc1OC (configuration not stated) was read as ClpP mod -4%, IL1B secr inh 15, D3 antag -61*, TDP1 cell noCPT -16%, TDP1 cell CPT inconclusive and D3 ag -19.
